Compound activity (PubChem BioAssay)
This is a sample that favours compounds with a hit; in the whole collection about 6.7% have one here.
Pf Dd2 inh = blocks growth of Plasmodium falciparum Dd2 parasites. P. falciparum Dd2 growth, SYBR Green, 72 h; hits give low values. activity change, % at 10 µM. 94,000 tested, 2.3% active. AID 1159554; in the data active = activity change below about -80%; inconclusive = no clear call, values can overlap the other calls
T cruzi growth-1 = blocks T. cruzi growth in NIH3T3 culture; AID 624255; 77,000 tested, 5.9% active; T. cruzi beta-gal in NIH3T3, GalScreen luminescence, 90 h; inhibition, % at 8.34 µM;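 active = mean inhibition above about 93%, with at least 55% of replicates each passing it, limit read from the data, passing the limit was not always enough; inconclusive = only one of those two conditions holds; inactive = neither condition holds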
C diff growth = C. difficile growth inhibition; Clostridium difficile clinical isolate growth, OD600, 24 h; hits give low values; growth activity, negative = inhibition, % at 16 µg/mL (by protocol); 86,000 tested, 0.25% active;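 active = mean growth activity at or below -80% and every replicate also at or below -80%; inconclusive = mean at or below -80% but some replicate above -80%; inactive = mean growth activity above -80%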;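 note: 0% = DMSO wells and -100% = levofloxacin 16 µg/mL wells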
T cruzi growth-2 = blocks T. cruzi growth in NIH3T3 host cells; shares compounds with T cruzi growth-1; T. cruzi beta-gal in NIH3T3, GalScreen luminescence, 90 h; inhibition, % at 8.35 µM; 5,600 tested, 72% active; AID 651739;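 active = mean replicate inhibition above about 95% and at least 55% of replicates individually reaching it, limit read from the data; inconclusive = only one of the two criteria is met; inactive = neither criterion is met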
T cruzi growth-3 = inhibitors of T. cruzi proliferation. shares compounds with T cruzi growth-1. T. cruzi beta-gal in NIH3T3, GalScreen luminescence, 90 h. inhibition, % at 2.09 µM. 5,600 tested, 21% active. AID 651740;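 active = mean inhibition above about 95%, with at least 55% of replicates also reaching it, limit read from the data; inconclusive = meets just one of the two conditions; inactive = meets neither condition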;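 note: plate controls were neutral control median for no effect and positive control median for full effect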
NIH3T3 tox = cytotoxicity in mouse NIH/3T3 fibroblasts; shares compounds with T cruzi growth-1; NIH/3T3 viability, CellTiter-Glo ATP luminescence, 90 h; cytotoxicity (signal decrease), % at 8.35 µM; 5,600 tested, 14% active;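 active = mean signal decrease across replicates above about 35% based on untreated-well scatter, with enough replicates individually passing, limit read from the data; inconclusive = no rule stated though some were filed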;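 note: 0% = median of neutral control wells and 100% = median of positive control wells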
NIH3T3 tox 2 = NIH/3T3 (mouse) viability loss; AID 651744; shares compounds with T cruzi growth-1; NIH/3T3 viability, CellTiter-Glo ATP luminescence, 90 h; 5,600 tested, 56% active; inhibition, % at 24.9 µM;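 active = mean loss of cell viability signal at or above a set limit, and enough replicates individually reaching it; inconclusive = meets only the mean limit or only the replicate share; inactive = meets neither condition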;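 note: 0% = median of neutral control wells and 100% = median of positive control wells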
An asterisk follows results filed as active.

How did C[C@@H]1CN([C@@H](C)CO)C(=O)Cc2cc(NC(=O)CCN3CCOCC3)ccc2O[C@H]1CN(C)S(C)(=O)=O do in these assays?
Pf Dd2 inh: 9; T cruzi growth-1: -13; C diff growth: -1

What do the screens show for `O=C(C[C@H]1CC[C@H]2[C@@H](COC[C@@H](O)CN2Cc2cc(F)ccc2F)O1)N[C@@H]1CCN(Cc2ccccc2)C1`?
Pf Dd2 inh: -73; T cruzi growth-1: 99*; C diff growth: 6; T cruzi growth-2: 70; T cruzi growth-3: 66; NIH3T3 tox: -5; NIH3T3 tox 2: -9

How did CC(C)CC#Cc1ccc2c(c1)O[C@H](CN(C)C(=O)Nc1ccccc1)[C@H](C)CN([C@@H](C)CO)S2(=O)=O do in these assays?
Pf Dd2 inh: -33; T cruzi growth-1: 107*; C diff growth: -1; T cruzi growth-2: 108*; T cruzi growth-3: inconclusive; NIH3T3 tox: 21; NIH3T3 tox 2: 81*

What do the screens show for `OC[C@H]1[C@@H](c2ccc(Br)cc2)[C@H]2CN(Cc3ccccn3)CCCCN21`?
Pf Dd2 inh: 19; T cruzi growth-1: 25; C diff growth: 4

Results for COc1cccc(S(=O)(=O)N2CCCCN3[C@H](C2)[C@@H](c2ccc(C#CC4CC4)cc2)[C@@H]3CO)c1 ?
Pf Dd2 inh: 4; T cruzi growth-1: 121*; C diff growth: -2; T cruzi growth-2: 93; T cruzi growth-3: 93; NIH3T3 tox: 4; NIH3T3 tox 2: inconclusive

Results for O=C(c1ccc2c(c1)OCO2)N1CC[C@@H]2[C@@H](CO)Nc3ccc(C#Cc4ccccc4)cc3[C@@H]21 ?
Pf Dd2 inh: -62; T cruzi growth-1: 96; C diff growth: 3

Results for C[C@H]1CN([C@@H](C)CO)S(=O)(=O)c2ccc(/C=C/c3ccccc3)cc2O[C@H]1CN(C)C(=O)NC1CCCCC1 ?
Pf Dd2 inh: -64; T cruzi growth-1: 128*; C diff growth: -12; T cruzi growth-2: 101*; T cruzi growth-3: 89; NIH3T3 tox: -1; NIH3T3 tox 2: 49*

What do the screens show for `CN1C(=O)c2cc(NS(=O)(=O)c3cccc(F)c3)ccc2OC[C@@H]2O[C@H](CC(=O)NCCN3CCCCC3)CC[C@@H]21`?
Pf Dd2 inh: -13; T cruzi growth-1: 97*; T cruzi growth-2: 85; T cruzi growth-3: 88; NIH3T3 tox: -30; NIH3T3 tox 2: -4

What do the screens show for `COc1ccc(-c2cnc3c(c2)C(=O)N([C@@H](C)CO)C[C@H](C)[C@@H](CN(C)C)O3)cc1`?
Pf Dd2 inh: 25; T cruzi growth-1: -22; C diff growth: 0

How did CN1CCN(C(=O)C[C@@H]2CC[C@H]3[C@@H](COc4ccc(NC(=O)C5CCC5)cc4C(=O)N3C)O2)CC1 do in these assays?
Pf Dd2 inh: 12; C diff growth: -2

How did O=C(C1CCCCC1)N1C[C@@H]2[C@H](c3ccccc31)[C@@H](CO)N2Cc1ccccc1Cl do in these assays?
Pf Dd2 inh: -22; T cruzi growth-1: 37; C diff growth: 4

Results for C[C@H](CO)N1C[C@H](C)[C@@H](CN(C)Cc2ccc3c(c2)OCO3)OCCCC[C@H](C)Oc2ccc(NC(=O)Nc3ccc4c(c3)OCO4)cc2C1=O ?
Pf Dd2 inh: -24; T cruzi growth-1: 91

Results for COCC(=O)N1CCCCN2[C@@H](CO)[C@@H](c3ccc(-c4ccc(C)cc4)cc3)[C@@H]2C1 ?
Pf Dd2 inh: 26; T cruzi growth-1: 107*; C diff growth: -11; T cruzi growth-2: 75; T cruzi growth-3: 75; NIH3T3 tox: -11; NIH3T3 tox 2: 26*

How did CN1C(=O)c2cc(NC(=O)Cc3ccccc3)ccc2OC[C@H]2O[C@H](CC(=O)O)CC[C@@H]21 do in these assays?
Pf Dd2 inh: 8; T cruzi growth-1: 13; C diff growth: 10

How did CO[C@@H]1CN(C)C(=O)c2ccc(NC(=O)Nc3ccccc3F)cc2OC[C@H](C)NC[C@@H]1C do in these assays?
Pf Dd2 inh: 23; T cruzi growth-1: -11; C diff growth: 0

How did COc1ccc(CN(C)C[C@@H]2OCCCC[C@H](C)Oc3ccc(NC(=O)Nc4ccc5c(c4)OCO5)cc3C(=O)N([C@@H](C)CO)C[C@@H]2C)cc1 do in these assays?
Pf Dd2 inh: -69; T cruzi growth-1: 102*; T cruzi growth-2: 100*; T cruzi growth-3: 91; NIH3T3 tox: 68*; NIH3T3 tox 2: 80*

How did C[C@@H]1CCCCO[C@H](CN(C)S(=O)(=O)c2ccccc2)[C@@H](C)CN([C@H](C)CO)C(=O)c2cc(NC(=O)Nc3cccc4ccccc34)ccc2O1 do in these assays?
Pf Dd2 inh: 6; T cruzi growth-1: 58; C diff growth: 1

How did COc1ccc(S(=O)(=O)N2CCCCN3[C@H](CO)[C@H](c4ccc(C#CC(C)C)cc4)[C@H]3C2)cc1 do in these assays?
Pf Dd2 inh: -69; T cruzi growth-1: 102*; C diff growth: 45; T cruzi growth-2: 105*; T cruzi growth-3: 98*; NIH3T3 tox: 72*; NIH3T3 tox 2: 73*

Results for CO[C@@H]1CN(C)C(=O)c2cc(NC(=O)c3cc(C)on3)ccc2OC[C@H](C)N(C)C[C@@H]1C ?
Pf Dd2 inh: 35; T cruzi growth-1: -65

How did C[C@@H]1CCCCO[C@@H](CN(C)Cc2ccc(Cl)c(Cl)c2)[C@H](C)CN([C@H](C)CO)C(=O)c2cc(NS(=O)(=O)c3cccs3)ccc2O1 do in these assays?
Pf Dd2 inh: -74; T cruzi growth-1: inconclusive; C diff growth: -6; T cruzi growth-2: 109*; T cruzi growth-3: 113*; NIH3T3 tox: -30; NIH3T3 tox 2: 107*

Results for CO[C@@H]1CN(C)C(=O)c2cc(NS(C)(=O)=O)ccc2OC[C@@H](C)N(C(=O)C2CCCC2)C[C@@H]1C ?
T cruzi growth-1: 18

What do the screens show for `CC(C)NC(=O)N1C[C@H]2[C@@H](c3ccccc31)[C@H](CO)N2C(=O)c1ccc(F)cc1`?
Pf Dd2 inh: -1; T cruzi growth-1: 44; C diff growth: -1

What do the screens show for `Cc1ccc(-c2ccc3c(c2)O[C@H](CN(C)Cc2ccncc2)[C@@H](C)CN([C@@H](C)CO)S3(=O)=O)cc1`?
Pf Dd2 inh: -51; T cruzi growth-1: 124*; C diff growth: -35; T cruzi growth-2: 103*; T cruzi growth-3: 104*; NIH3T3 tox: 69*; NIH3T3 tox 2: 103*

What do the screens show for `C[C@H](NC(=O)C[C@H]1C[C@H]2c3cc(NC(=O)Nc4ccc(C(F)(F)F)cc4)ccc3O[C@H]2[C@@H](CO)O1)c1ccccc1`?
Pf Dd2 inh: -27; T cruzi growth-1: inconclusive; C diff growth: 9; T cruzi growth-2: 77; T cruzi growth-3: 41; NIH3T3 tox: 8; NIH3T3 tox 2: -2
